Laboratory results: PubChem BioAssay
Several values for one entry are separate records, joined by “and”; a condition that tells them apart may be missing. Identical values can stand only once. Activity calls are given as the source filed them. Unless noted, no rule for the calls is given here.

What was measured:
[1] = system: XIP peptide (Xip251-270) binding; test: small-molecule binders of XIP peptide, primary screen, biochemical, small-molecule microarray, fluorescence 635/667 nm, 0.1 µg/mL protein (AID 1182); conditions: fluorescent protein binding, 635 nm; higher = more signal, called active from +8 up or from −8 down unless noted
XIP peptide (Xip251-270) = test: small-molecule binders of XIP peptide, primary screen, biochemical, small-molecule microarray, fluorescence 635/667 nm, 0.5 µg/mL protein (AID 1183); conditions: small-molecule microarray binding, fluorescence 635 nm; higher = more signal
[2] = Plasmodium falciparum growth inhibition, primary screen, strain 3D7, DAPI fluorescence, 100 nL (AID 1184);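 also: parasites grown inside human red blood cells in medium with human serum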; conditions: P. falciparum 3D7 growth, 3 d, higher = more signal
[3] = target: Homeobox protein Hox-A13 (Mus musculus) (UniProt Q62424); test: inhibitors of HoxA13-DNA binding, primary screen, biochemical, fluorescence polarization, labeled oligonucleotide (AID 1185); conditions: 15 min; higher = more signal, called active from +8 up or from −8 down unless noted
[4] = inhibitors of hydroxyurea-induced Chk1 phosphorylation, primary screen, imaging, HeLa, phospho-Chk1 antibody, percent positive cells (AID 1186); conditions: hydroxyurea-induced phospho-Chk1 immunofluorescence imaging, higher = more signal
[5] = inhibitors of hydroxyurea-induced Chk1 phosphorylation, primary screen, imaging, HeLa, phospho-Chk1 nuclear intensity (AID 1187); conditions: hydroxyurea-induced phospho-Chk1 immunofluorescence imaging, higher = more signal

Sequence of Homeobox protein Hox-A13 (Mus musculus) (Q62424 whole entry, looked up): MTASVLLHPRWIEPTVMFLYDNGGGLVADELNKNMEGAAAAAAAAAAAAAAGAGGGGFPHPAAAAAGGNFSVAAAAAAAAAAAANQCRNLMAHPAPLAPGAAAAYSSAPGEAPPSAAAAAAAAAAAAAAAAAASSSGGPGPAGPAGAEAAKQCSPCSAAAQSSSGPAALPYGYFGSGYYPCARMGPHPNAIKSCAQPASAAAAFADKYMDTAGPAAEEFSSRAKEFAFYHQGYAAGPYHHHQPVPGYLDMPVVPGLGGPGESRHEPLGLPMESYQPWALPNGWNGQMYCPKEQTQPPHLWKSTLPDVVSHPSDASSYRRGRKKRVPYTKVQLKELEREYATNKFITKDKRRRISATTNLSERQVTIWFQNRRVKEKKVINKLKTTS

SMILES	composite z-score [1]	composite z-score (XIP peptide (Xip251-270))	z-score [2]	z-score [3]	z-score [4]	z-score [5]
CCCc1cc2c(n1Cc1cccc(Cl)c1)C(C)C1CN(C(=O)c3ccccc3)C(C)(C(=O)OC)C21 (centres undefined)	1.12 (inactive)	-0.589	-0.413	-5.79 (inactive)	0.251 (inactive)	0.861 (inactive)
OCc1ccc(C2=CC(C3CC3)N(Cc3sc4ccccc4c3Cl)CC2)cc1 (centres undefined)	1.51 (inactive)	0.625	-3.04	3.12 (inactive)	-0.6 (inactive)	-0.744 (inactive)
CN1CCC(c2ccc(CO)cc2)=CC1C1CC1 (centres undefined)	-0.809 (inactive)	0.005	-0.0622	-1.39 (inactive)	0.738 (inactive)	0.657 (inactive)
COC(=O)C1(C)C=C2C(=C(C)C(=O)C2C)CN1 (centres undefined)	-0.309 (inactive)	-0.628	-1.06	-3.26 (inactive)	0.414 (inactive)	0.354 (inactive)
COC(=O)[C@@]1(Cc2ccccc2)[C@H]2c3cc(C(=O)N(C)C)n(C)c3C[C@H]2CN1C(=O)c1ccccc1	0.0028 (inactive)	-0.0822	-0.731	-6.38 (inactive)	-0.344 (inactive)	-0.428 (inactive)
CCCc1cc2c(n1CCO)C(C)C1CN(C(=O)c3ccccc3)C(C)(C(=O)OC)C21 (centres undefined)	0.26 (inactive)	0.719	0.119	-4.02 (inactive)	1.28 (inactive)	1.1 (inactive)
C=C(CC1(CNP(=O)(c2ccccc2)c2ccccc2)CC1)c1ccccc1	1.26 (inactive)	0.651	-0.176	-2.28 (inactive)	-0.462 (inactive)	-0.427 (inactive)
CCCC[C@@H]1C[C@H]1[C@@H](NP(=O)(c1ccccc1)c1ccccc1)c1ccc(Cl)cc1	0.156 (inactive)	-0.337	0.0345	-2.17 (inactive)	0.368 (inactive)	0.316 (inactive)
COC(=O)NCC=Cc1nc(CCC=CC(=O)O[C@H]2CC3CC(=O)O[C@@H](C=CCC(C)C)C[C@@H]4CC[C@H](C)[C@@H](C[C@@H](OC)C[C@H](C2)O3)O4)co1	0.0433 (inactive)	-1	-1.65	-2.54 (inactive)	–	–
CC1N(P(=O)(c2ccccc2)c2ccccc2)CC(O)(c2ccccc2)CC12CC2 (centres undefined)	0.51 (inactive) and -0.0366 (inactive)	0.547 and 0.382	0.2 and -0.527	-3.23 (inactive) and -3.55 (inactive)	0.694 (inactive) and 0.475 (inactive)	0.608 (inactive) and 0.341 (inactive)
COC(=O)[C@H]1C(=O)c2ccccc2O[C@@](C(=O)OC)(c2ccccc2)[C@@H]1c1ccccc1	0.107 (inactive)	0.191	-1.6	-0.6 (inactive)	–	–
CCOC(=O)[C@H]1CC=C2C(=O)Oc3ccccc3[C@@H]21	0.23 (inactive)	0.637	-0.654	-2.72 (inactive)	0.466 (inactive)	0.0685 (inactive)
CCCc1cc2c(n1Cc1ccco1)C(C)C1CN(C(=O)c3ccccc3)C(C)(C(=O)OC)C21 (centres undefined)	1.32 (inactive)	0.741	0.0125	-4.51 (inactive)	0.586 (inactive)	0.875 (inactive)
C[C@@H]1Cc2c(cnc3c2CN(C)CC3)CO1	-0.422 (inactive)	0.188	-0.0396	-2.8 (inactive)	–	–
OCc1ccc(C2=CC(c3cccs3)N(Cc3cccc(OC(F)(F)F)c3)CC2)cc1 (centres undefined)	0.209 (inactive)	-0.0913	-3.09	-1.91 (inactive)	-0.308 (inactive)	-0.44 (inactive)
O=P(c1ccccc1)(c1ccccc1)N1CC2(CC2)CC(O)(c2ccccc2)C1 (centres undefined)	0.115 (inactive)	0.725	0.45	-2.7 (inactive)	0.37 (inactive)	0.613 (inactive)
COC(=O)[C@@]1(Cc2ccccc2)[C@H]2c3cc(C(=O)N(C)C)[nH]c3C[C@H]2CN1C(=O)c1ccccc1	0.665 (inactive)	-0.456	0.747	-3.47 (inactive)	-0.493 (inactive)	-0.73 (inactive)
C[C@@H]1OC=C2[C@@H](O)[C@H]3O[C@H]3C(=O)[C@]23[C@H]1[C@H]1C2=C([C@@H](O)[C@H]4O[C@H]4C2=O)[C@@H]3O[C@@H]1C	-0.496 (inactive)	-0.465	0.487	-0.299 (inactive)	–	–
CN1CCc2nc(CO)c(CO)cc2C1	-0.102 (inactive)	-0.446	-0.221	-0.184 (inactive)	–	–
